PubChem BioAssay
Activity calls are given as the source filed them. How the calls were made is not given here.

What follows are compounds tested against Pantothenate synthetase (Mycobacterium tuberculosis (strain ATCC 25618 / H37Rv)) (UniProt P9WIL5) (assay: Coupled enzyme confirmation of inhibitors against recombinant Mtb PanC (AID 375;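 further: 0% = full reaction with vehicle and 100% = no enzyme background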)). Details: coupled enzyme assay; at 10 µM, active compounds read high.
Chain of Pantothenate synthetase (Mycobacterium tuberculosis (strain ATCC 25618 / H37Rv)) (P9WIL5 whole entry, looked up): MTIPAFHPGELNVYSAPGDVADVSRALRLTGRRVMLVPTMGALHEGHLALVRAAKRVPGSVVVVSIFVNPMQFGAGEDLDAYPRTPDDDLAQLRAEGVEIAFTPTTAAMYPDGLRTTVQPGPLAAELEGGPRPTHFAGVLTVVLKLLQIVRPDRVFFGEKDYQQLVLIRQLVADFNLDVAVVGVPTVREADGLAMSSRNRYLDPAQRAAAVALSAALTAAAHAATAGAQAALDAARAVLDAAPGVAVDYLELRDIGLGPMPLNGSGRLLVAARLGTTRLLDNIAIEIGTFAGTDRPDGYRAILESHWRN

| Compound | inhibition |
| --- | --- |
| O=C(CCN1C(=O)c2ccccc2C1=O)NCCN1CCOCC1 | 0% (inactive) |
| CC1(c2ccc(Cl)cc2)NC(=O)N(CC(=O)NC(=O)NCc2ccco2)C1=O (stereo not given) | 1% (inactive) |
| Cc1occc1C(=O)N1CCN(c2ncccn2)CC1 | 6% (inactive) |
| Cc1cc2ccccc2n1CCNC(=O)c1ccc(S(=O)(=O)N2CCOCC2)cc1 | 4% (inactive) |
| N#Cc1c(N)n(CCOC(=O)c2cccc(Br)c2)c2nc3ccccc3nc12 | 3% (inactive) |
| COC(=O)C1C(=O)c2c([nH]c(C(=O)OCCOC(C)C)c2C)CC1C (stereo not given) | 0% (inactive) |
| O=C(NCc1ccco1)c1cc2n(n1)C(C(F)(F)F)CC(c1ccc(F)cc1)N2 (stereo not given) | 9% (inactive) |
| NC(=O)c1c(NC(=O)CSc2nnc(-c3ccco3)n2-c2ccccc2)sc2c1CCC2 | 0% (inactive) |
| O=C(Nc1cnn(C23CC4CC(CC(C4)C2)C3)c1)c1cnn2c(C(F)(F)F)cc(-c3ccco3)nc12 | 0% (inactive) |
| Nc1nonc1-c1noc(-c2ccccc2Br)n1 | 0% (inactive) |
| CS(=O)(=O)N(CC(=O)Nc1ccc2c(c1)OCCO2)Cc1ccccc1 | 2% (inactive) |
| Cc1cccc(N2C(=O)CC(N3CCN(C(=O)c4ccccc4)CC3)C2=O)c1 (stereo not given) | 5% (inactive) |
| O=C(Oc1ccc2c(c1)CCC2)N1CCOCC1 | 0% (inactive) |
| COc1ccc(N2CCN(C(c3cccc(OC)c3OC)c3nnnn3C3CCCC3)CC2)cc1 (stereo not given) | 0% (inactive) |
| Cc1ccc(NC(=O)COC(=O)c2ccn(C)n2)cc1 | 0% (inactive) |
| Cc1noc(/C=C/N(C)C)c1S(=O)(=O)N1CCCC(C(=O)N2CCCCC2)C1 (stereo not given) | 7% (inactive) |
| CCCCCC#CCC#CCC#CCC#CCCCC(=O)O | 0% (inactive) |
| OC(CCN1CCCCC1)(c1ccccc1)c1ccccc1 | 3% (inactive) |
| CCN(C(=O)c1cc(Cl)ccc1OC)C1CCCCC1 | 0% (inactive) |
| CCCc1cc(N2CCCC2)n2nc(C)c(-c3ccccc3)c2n1 | 0% (inactive) |

| Compound | inhibition |
| --- | --- |
| CCN1CCN(c2ncc(C(=O)N3CCN(c4ccccc4OC)CC3)c3ccccc23)CC1 | 3% (inactive) |
| CC1(C)NC(=O)N(CC(O)CN2CCCC2)C1=O (stereo not given) | 2% (inactive) |
| C=CCC(NCc1ccco1)c1ccc(OC)cc1OC (stereo not given) | 3% (inactive) |
| CCn1c(=O)cc(SCC(=O)NCCN2CCN(Cc3ccccc3)CC2)c2ccccc21 | 0% (inactive) |
| CCOC(=O)CSC1=C(C#N)C(=O)NC2(CCCCC2)S1 | 3% (inactive) |
| Cc1cccc(Cn2c(=O)n(Cc3ccco3)c(=O)c3ccccc32)c1 | 0% (inactive) |
| CCCCN(CCCC)CCCNC(=O)CC1Oc2ccc(C)cc2NC1=O (stereo not given) | 3% (inactive) |
| O=C(NCCC1=CCCCC1)C1CCN(C(=O)Nc2ccccc2)CC1 | 0% (inactive) |
| CC(=O)c1ccc(N2CCN(C(=O)c3cc(C)on3)CC2)cc1 | 0% (inactive) |
| O=C(Nc1ccc2c(c1)OCCO2)NC1CCCCC1 | 0% (inactive) |
| CC(C)CNS(=O)(=O)c1ccc(CCC(=O)N2CCOCC2)cc1 | 0% (inactive) |
| OCC#CCSc1nnc(-c2ccccc2Br)o1 | 0% (inactive) |
| CCc1ccccc1N=C1SCC(=O)N1C | 0% (inactive) |
| COc1ccc(-c2cc3n(n2)CCc2nc4ccccc4n2-3)cc1 | 0% (inactive) |
| CCOC(=O)c1ccccc1NC(=O)CSc1nnc(COc2ccccc2C)n1C | 2% (inactive) |
| CCOP(=O)(c1ccc(N(C)C)cc1)C(O)c1c(Cl)cccc1Cl (stereo not given) | 0% (inactive) |
| CCOC(=O)C1CSc2[nH]c(=O)sc2C1c1ccccc1 (stereo not given) | 0% (inactive) |
| COC(=O)c1[nH]c2c(c1C)C(=O)CC(c1cc(OC)ccc1OC)C2 (stereo not given) | 0% (inactive) |
| CN(C)CCC(c1ccc(Br)cc1)c1ccccn1 (stereo not given) | 0% (inactive) |
| CCSc1nnc(NC(=O)c2csc(C)c2)s1 | 1% (inactive) |
